Holding throughout (experiment): DAPPL (digital affinity profiling via proximity ligation, sequencing); 10 mM Tris-HCl pH 7.5, 50 mM NaCl, 1 mM DTT, 4% glycerol, room temperature, 30 min; GST-TFs on glutathione beads, 16-mer random dsDNA library, 0.1% formaldehyde crosslink after washing; high values mean tight binding
The target in one assay is T1, FLI1 (Homo sapiens, UniProt Q01543 1-452).
T1 sequence: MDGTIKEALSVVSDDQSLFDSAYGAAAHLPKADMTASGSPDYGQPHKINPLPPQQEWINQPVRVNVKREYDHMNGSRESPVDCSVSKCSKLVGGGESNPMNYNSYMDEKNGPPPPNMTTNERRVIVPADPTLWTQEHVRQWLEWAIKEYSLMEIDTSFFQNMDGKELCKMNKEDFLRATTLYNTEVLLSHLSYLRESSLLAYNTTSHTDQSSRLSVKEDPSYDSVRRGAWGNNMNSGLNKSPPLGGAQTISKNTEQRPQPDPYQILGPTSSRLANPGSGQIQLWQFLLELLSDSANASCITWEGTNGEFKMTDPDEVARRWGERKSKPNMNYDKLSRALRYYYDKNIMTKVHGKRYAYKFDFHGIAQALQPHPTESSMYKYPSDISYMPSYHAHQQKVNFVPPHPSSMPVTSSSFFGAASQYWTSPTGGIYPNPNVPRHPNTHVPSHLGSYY
Conditions: protein: recombinant; tags: N-terminal GST; dsDNA, one strand shown. The method, boiled down:
(§1)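 Pools were built from human transcription factors expressed in yeast as GST fusions, captured on glutathione beads and DNA-barcoded, along with a tag-only sample. Incubation with 200 nmole of a 16-mer random double-stranded DNA library lasted 30 min at room temperature in Tris/NaCl/DTT/glycerol buffer, and was followed by washing, 0.1% formaldehyde crosslinking, proximity ligation, PCR amplification and Illumina NextSeq500 sequencing. Binding signal is the quotient of each hexamer's read frequency for a factor and its frequency for the tag-only sample.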

For a further assay, the target named is T2, ELK1 (Homo sapiens, UniProt P19419 1-428).
T2 sequence: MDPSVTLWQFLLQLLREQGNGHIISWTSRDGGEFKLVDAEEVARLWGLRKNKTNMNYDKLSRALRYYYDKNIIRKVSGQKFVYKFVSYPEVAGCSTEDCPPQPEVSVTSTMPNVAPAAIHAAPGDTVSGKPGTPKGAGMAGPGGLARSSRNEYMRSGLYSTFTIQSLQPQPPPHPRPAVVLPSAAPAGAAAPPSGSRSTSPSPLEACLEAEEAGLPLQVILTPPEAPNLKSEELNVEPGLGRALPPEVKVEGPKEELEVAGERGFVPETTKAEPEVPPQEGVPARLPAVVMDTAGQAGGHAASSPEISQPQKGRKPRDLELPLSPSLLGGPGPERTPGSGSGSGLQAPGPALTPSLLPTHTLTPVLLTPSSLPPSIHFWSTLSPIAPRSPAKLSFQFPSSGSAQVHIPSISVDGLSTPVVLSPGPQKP
Conditions: protein: recombinant; tags: N-terminal GST; dsDNA, one strand shown. The method, boiled down: as §1

A further assay concerns the target T3, GABPA (Homo sapiens, UniProt Q06546 1-454).
T3 sequence: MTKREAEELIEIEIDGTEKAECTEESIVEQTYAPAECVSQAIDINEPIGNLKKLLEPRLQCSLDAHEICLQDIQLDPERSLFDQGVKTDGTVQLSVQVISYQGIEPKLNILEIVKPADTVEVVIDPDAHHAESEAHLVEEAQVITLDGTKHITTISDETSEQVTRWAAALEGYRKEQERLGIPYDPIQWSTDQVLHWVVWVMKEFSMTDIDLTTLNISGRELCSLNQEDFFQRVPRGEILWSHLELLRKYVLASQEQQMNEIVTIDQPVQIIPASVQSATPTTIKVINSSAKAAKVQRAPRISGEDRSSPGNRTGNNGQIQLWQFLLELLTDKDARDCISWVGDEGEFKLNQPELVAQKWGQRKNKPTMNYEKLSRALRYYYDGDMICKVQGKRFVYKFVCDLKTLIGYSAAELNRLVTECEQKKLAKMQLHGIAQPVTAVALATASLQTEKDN
Conditions: protein: recombinant; tags: N-terminal GST; dsDNA, one strand shown. The method in brief:
as §1

Another assay deals with T4, ERG (Homo sapiens, UniProt P11308 1-479).
T4 sequence: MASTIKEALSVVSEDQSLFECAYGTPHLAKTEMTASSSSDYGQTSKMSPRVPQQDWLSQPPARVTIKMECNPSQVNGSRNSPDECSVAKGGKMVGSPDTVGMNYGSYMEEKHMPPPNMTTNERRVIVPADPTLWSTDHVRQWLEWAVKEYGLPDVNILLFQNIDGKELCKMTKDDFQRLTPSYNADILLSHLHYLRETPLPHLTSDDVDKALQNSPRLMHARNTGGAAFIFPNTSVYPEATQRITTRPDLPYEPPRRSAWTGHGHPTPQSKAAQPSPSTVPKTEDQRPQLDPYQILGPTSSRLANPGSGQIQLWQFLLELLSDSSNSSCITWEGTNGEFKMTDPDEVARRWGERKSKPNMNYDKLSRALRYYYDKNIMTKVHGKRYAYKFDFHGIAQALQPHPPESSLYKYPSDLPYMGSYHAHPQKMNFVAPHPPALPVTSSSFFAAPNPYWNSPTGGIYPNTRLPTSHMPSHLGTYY
Conditions: protein: recombinant; tags: N-terminal GST; dsDNA, one strand shown. The method in brief: as §1

The target in a further assay is ELF1 (Homo sapiens, UniProt P32519 1-619). Conditions: protein: recombinant; tags: N-terminal GST; dsDNA, one strand shown. The method in brief:
as §1

Another assay has as its target T5, EHF (Homo sapiens, UniProt Q9NZC4 1-300).
T5 sequence: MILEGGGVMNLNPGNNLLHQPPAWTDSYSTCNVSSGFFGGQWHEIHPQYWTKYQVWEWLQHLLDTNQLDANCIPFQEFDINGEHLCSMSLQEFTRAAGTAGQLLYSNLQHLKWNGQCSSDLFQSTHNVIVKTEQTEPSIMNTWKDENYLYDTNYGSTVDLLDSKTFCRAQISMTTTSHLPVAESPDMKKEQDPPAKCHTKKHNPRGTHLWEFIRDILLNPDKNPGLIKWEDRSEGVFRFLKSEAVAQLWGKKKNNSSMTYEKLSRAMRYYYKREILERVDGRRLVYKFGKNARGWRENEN
Conditions: protein: recombinant; tags: N-terminal GST; dsDNA, one strand shown. The method, boiled down: as §1

The next assay deals with SPI1 (Homo sapiens, UniProt P17947 1-270). Conditions: protein: recombinant; tags: N-terminal GST; dsDNA, one strand shown. The method in brief:
as §1

The target of a further assay is SPIB (Homo sapiens, UniProt Q01892 1-262). Conditions: protein: recombinant; tags: N-terminal GST; dsDNA, one strand shown. The method in brief: as §1
Chain of SPIB (Q01892 whole entry): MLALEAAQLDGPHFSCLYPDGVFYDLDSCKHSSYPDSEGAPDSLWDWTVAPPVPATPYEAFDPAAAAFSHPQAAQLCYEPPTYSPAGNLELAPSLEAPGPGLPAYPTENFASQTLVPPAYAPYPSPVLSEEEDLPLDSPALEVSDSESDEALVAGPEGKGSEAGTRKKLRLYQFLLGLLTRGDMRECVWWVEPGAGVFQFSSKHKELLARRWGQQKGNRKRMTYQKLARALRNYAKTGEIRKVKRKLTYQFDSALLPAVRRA
In the next assay the target is T6, ELK3 (Homo sapiens, UniProt P41970 1-407).
T6 sequence: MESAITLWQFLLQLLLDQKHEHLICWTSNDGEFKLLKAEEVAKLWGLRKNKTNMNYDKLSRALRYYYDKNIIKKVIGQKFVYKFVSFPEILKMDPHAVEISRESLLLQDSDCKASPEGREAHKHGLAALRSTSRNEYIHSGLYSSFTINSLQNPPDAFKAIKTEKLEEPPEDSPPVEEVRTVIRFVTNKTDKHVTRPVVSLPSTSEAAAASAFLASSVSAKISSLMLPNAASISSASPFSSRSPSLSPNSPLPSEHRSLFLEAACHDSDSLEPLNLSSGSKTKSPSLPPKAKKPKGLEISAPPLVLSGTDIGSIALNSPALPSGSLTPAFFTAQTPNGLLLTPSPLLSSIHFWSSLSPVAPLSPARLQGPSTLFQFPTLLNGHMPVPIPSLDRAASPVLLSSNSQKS
Conditions: protein: recombinant; tags: N-terminal GST; dsDNA, one strand shown. The method in brief:
as §1

In a further assay the target is T7, FEV (Homo sapiens, UniProt Q99581 1-238).
T7 sequence: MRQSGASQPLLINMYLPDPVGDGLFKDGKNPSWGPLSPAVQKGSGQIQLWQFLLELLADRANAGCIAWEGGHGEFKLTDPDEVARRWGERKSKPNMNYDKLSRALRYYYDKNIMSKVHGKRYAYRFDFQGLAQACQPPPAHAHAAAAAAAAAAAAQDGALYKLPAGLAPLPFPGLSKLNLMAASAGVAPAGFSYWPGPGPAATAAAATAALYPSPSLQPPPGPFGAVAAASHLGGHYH
Conditions: protein: recombinant; tags: N-terminal GST; dsDNA, one strand shown. The method, boiled down: as §1

Another assay concerns the target ETV5 (Homo sapiens, UniProt P41161 1-510). Conditions: protein: recombinant; tags: N-terminal GST; dsDNA, one strand shown. The method, boiled down: as §1
Another assay addresses HSF1 (Homo sapiens, UniProt Q00613 1-529). Conditions: protein: recombinant; tags: N-terminal GST; chain copies: 3; dsDNA, one strand shown. The method, boiled down:
as §1

Another assay has as its target T8, SPIC (Homo sapiens, UniProt Q8N5J4 1-248).
T8 sequence: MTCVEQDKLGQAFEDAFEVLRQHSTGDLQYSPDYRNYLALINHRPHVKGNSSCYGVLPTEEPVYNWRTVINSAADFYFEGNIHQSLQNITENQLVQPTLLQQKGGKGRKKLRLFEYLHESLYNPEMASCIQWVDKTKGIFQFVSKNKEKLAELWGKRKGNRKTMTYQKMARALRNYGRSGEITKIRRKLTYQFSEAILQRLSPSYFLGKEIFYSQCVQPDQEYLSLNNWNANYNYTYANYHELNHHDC
Conditions: protein: recombinant; tags: N-terminal GST; dsDNA, one strand shown. The method, boiled down: as §1

A further assay deals with ELF4 (Homo sapiens, UniProt Q99607 1-663). Conditions: protein: recombinant; tags: N-terminal GST; dsDNA, one strand shown. The method in brief: as §1
Chain of ELF4 (Q99607 whole entry): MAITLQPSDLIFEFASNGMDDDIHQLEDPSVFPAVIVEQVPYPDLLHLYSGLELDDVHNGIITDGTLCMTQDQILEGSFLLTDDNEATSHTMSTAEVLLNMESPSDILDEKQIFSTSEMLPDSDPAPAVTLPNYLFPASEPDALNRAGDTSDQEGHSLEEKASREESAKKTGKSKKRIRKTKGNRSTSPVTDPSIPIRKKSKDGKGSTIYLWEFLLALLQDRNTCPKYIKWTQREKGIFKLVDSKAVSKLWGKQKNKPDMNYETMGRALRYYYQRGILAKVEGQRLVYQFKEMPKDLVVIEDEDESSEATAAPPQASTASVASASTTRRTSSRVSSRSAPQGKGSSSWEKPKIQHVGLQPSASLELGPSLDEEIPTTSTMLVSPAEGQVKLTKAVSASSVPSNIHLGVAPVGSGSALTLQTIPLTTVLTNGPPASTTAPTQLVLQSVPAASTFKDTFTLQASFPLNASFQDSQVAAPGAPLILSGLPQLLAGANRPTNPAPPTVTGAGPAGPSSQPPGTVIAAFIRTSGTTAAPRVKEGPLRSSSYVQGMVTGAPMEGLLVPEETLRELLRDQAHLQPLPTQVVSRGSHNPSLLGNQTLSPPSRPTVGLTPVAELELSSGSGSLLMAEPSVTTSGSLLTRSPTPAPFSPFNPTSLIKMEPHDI
A further assay addresses T9, ELK4 (Homo sapiens, UniProt P28324-2 1-405).
T9 sequence: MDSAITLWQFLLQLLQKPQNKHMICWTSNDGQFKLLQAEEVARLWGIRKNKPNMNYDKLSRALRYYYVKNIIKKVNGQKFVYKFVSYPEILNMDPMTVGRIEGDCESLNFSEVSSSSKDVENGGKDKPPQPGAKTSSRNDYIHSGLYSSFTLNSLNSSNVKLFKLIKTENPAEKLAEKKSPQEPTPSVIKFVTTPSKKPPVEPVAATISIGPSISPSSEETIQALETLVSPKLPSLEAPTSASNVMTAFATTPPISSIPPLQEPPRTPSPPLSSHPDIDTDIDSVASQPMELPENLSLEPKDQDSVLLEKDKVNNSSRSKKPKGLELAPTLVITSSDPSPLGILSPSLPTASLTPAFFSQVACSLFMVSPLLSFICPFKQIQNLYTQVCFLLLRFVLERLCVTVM
Conditions: protein: recombinant; tags: N-terminal GST; dsDNA, one strand shown. The method, boiled down: as §1

The target of another assay is T10, ETV2 (Homo sapiens, UniProt O00321 1-342).
T10 sequence: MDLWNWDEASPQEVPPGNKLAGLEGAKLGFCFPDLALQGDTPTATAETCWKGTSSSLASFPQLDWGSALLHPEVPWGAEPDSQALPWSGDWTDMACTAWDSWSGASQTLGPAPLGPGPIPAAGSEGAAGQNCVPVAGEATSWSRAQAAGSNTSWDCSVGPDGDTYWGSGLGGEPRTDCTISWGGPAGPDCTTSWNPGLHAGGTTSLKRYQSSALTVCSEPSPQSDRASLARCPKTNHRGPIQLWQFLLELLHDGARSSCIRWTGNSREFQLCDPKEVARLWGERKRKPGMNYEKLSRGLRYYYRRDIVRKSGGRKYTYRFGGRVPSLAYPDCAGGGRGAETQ
Conditions: protein: recombinant; tags: N-terminal GST; dsDNA, one strand shown. The method in brief:
as §1

For the next assay, the target named is T11, ELF3 (Homo sapiens, UniProt P78545 1-371).
T11 sequence: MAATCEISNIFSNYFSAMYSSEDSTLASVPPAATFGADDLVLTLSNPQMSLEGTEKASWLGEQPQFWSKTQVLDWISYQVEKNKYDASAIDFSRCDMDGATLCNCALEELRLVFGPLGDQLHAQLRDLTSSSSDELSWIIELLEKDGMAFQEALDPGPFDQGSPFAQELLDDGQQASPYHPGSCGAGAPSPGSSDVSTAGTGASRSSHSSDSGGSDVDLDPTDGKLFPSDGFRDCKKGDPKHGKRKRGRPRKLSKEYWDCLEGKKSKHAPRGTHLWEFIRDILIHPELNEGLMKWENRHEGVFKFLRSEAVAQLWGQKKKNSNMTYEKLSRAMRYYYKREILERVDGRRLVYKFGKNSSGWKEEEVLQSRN
Conditions: protein: recombinant; tags: N-terminal GST; dsDNA, one strand shown. The method in brief: as §1

For another assay, the target named is CRX (Homo sapiens, UniProt O43186 1-299). Conditions: protein: recombinant; tags: N-terminal GST; dsDNA, one strand shown. The method in brief: as §1
Chain of CRX (O43186 whole entry): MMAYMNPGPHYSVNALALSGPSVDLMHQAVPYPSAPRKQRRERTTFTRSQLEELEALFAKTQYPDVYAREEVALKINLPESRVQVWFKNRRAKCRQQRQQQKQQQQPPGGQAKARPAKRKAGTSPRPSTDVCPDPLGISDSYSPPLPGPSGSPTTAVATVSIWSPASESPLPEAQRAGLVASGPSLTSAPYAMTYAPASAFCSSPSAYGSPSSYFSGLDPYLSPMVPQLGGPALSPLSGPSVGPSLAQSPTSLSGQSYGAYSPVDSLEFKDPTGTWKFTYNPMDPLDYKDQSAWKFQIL
Another assay addresses ETV1 (Homo sapiens, UniProt P50549 1-477). Conditions: protein: recombinant; tags: N-terminal GST; dsDNA, one strand shown. The method in brief:
as §1

Chain of HSF1 (Q00613 whole entry): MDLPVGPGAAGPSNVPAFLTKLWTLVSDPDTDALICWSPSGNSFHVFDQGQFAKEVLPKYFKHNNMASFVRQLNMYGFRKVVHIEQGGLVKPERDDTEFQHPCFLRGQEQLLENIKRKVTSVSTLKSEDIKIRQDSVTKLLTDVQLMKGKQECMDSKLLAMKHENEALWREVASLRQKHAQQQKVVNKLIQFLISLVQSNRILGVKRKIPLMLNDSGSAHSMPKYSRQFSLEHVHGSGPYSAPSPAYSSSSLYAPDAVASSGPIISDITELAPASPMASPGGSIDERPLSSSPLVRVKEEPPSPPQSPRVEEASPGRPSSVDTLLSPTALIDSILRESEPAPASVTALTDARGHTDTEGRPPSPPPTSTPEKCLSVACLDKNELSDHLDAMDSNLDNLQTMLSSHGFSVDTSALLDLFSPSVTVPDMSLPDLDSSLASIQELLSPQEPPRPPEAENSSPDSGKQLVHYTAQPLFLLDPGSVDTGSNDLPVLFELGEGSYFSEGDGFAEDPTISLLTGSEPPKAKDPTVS
Chain of ETV1 (P50549 whole entry): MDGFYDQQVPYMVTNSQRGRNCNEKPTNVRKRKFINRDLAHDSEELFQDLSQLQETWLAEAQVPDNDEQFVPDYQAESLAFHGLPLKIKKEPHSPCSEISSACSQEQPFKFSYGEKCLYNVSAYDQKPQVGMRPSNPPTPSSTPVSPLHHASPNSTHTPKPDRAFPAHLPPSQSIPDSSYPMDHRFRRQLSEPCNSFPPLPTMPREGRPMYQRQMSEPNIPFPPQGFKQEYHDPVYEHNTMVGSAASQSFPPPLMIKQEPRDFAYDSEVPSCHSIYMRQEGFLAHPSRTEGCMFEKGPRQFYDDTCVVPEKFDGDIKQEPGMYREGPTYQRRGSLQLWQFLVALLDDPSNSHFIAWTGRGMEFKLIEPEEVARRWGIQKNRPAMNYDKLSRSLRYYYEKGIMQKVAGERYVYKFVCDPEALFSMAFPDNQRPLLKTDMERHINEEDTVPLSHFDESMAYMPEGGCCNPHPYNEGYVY
Chain of ETV5 (P41161 whole entry): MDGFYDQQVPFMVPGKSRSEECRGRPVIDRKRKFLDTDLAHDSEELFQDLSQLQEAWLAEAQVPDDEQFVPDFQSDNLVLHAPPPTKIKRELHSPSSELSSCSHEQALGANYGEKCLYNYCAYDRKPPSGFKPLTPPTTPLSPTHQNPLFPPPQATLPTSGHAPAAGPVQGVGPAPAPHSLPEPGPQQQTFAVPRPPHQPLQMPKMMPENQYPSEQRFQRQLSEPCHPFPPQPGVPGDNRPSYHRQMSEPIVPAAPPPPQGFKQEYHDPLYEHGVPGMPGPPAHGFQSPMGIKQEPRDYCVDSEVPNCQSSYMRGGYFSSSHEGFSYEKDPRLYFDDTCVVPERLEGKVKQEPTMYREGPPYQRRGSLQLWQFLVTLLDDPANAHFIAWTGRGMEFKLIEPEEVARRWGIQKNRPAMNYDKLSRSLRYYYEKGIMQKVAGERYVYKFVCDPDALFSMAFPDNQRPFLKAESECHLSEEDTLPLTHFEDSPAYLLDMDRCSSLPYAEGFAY
Chain of ELF1 (P32519 whole entry): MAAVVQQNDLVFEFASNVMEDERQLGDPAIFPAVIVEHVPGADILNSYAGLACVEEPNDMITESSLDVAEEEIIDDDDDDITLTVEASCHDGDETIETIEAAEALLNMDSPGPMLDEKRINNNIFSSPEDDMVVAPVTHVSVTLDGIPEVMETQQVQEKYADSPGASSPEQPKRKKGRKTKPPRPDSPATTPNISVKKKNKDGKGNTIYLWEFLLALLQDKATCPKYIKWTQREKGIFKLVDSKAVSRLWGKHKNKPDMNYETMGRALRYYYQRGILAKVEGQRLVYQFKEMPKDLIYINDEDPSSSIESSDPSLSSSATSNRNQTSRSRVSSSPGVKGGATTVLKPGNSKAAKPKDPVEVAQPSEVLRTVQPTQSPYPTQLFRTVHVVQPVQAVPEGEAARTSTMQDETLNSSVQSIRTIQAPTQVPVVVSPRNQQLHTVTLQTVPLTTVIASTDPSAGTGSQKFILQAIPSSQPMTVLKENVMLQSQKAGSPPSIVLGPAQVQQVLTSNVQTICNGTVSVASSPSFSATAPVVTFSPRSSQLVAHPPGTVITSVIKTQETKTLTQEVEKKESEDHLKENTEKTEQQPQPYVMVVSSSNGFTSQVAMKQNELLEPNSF

With CGCCTA, the binding signal with FLI1 was 1.17 fold enrichment (6-mer frequency, TF over GST control); in the assay with ELK1, 1.19 fold enrichment (6-mer frequency, TF over GST control); with GABPA, 1.15 fold enrichment (6-mer frequency, TF over GST control); in the assay with ERG, 1.14 fold enrichment (6-mer frequency, TF over GST control); with ELF1 it was 1.16 fold enrichment (6-mer frequency, TF over GST control); with EHF it was 1.23 fold enrichment (6-mer frequency, TF over GST control). Further, the binding signal with SPI1 was 1.13 fold enrichment (6-mer frequency, TF over GST control); with SPIB, 1.22 fold enrichment (6-mer frequency, TF over GST control); with ELK3, 1.24 fold enrichment (6-mer frequency, TF over GST control); with FEV it was 1.11 fold enrichment (6-mer frequency, TF over GST control); with ETV5, 1.18 fold enrichment (6-mer frequency, TF over GST control); with HSF1, 1.15 fold enrichment (6-mer frequency, TF over GST control). Moreover, the binding signal is 1.36 fold enrichment (6-mer frequency, TF over GST control) with SPIC; 1.12 fold enrichment (6-mer frequency, TF over GST control) with ELF4; 1.28 fold enrichment (6-mer frequency, TF over GST control) with ELK4; 1.13 fold enrichment (6-mer frequency, TF over GST control) with ETV2; 1.06 fold enrichment (6-mer frequency, TF over GST control) with ELF3; 1.18 fold enrichment (6-mer frequency, TF over GST control) with CRX. Besides, in the assay with ETV1, the binding signal is 1.12 fold enrichment (6-mer frequency, TF over GST control).

(Values after publication PMC7862700, “An all-to-all approach to the identification of sequence-specific readers for epigenetic DNA modifications on cytosine”.)
